PERK inh – blocks human PERK kinase; Q9NZJ5; CHO PERK-DD fusion, SEAP luminescence translation reporter; inhibition, % at 5.6 µM; 220,000 compounds, 0.17% hits;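 active = inhibition above the mean inhibition of all tested compounds plus 3 SD, set separately per screening campaign, cut at about 2.9% in these data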;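 also: PERK kinase domain activated by AP20187 dimerizer at 100 nM; 0% = DMSO with dimerizer and 100% = rapamycin at 8.4 µM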
Target sequence (Q9NZJ5 whole entry, looked up, the tested form may be a part): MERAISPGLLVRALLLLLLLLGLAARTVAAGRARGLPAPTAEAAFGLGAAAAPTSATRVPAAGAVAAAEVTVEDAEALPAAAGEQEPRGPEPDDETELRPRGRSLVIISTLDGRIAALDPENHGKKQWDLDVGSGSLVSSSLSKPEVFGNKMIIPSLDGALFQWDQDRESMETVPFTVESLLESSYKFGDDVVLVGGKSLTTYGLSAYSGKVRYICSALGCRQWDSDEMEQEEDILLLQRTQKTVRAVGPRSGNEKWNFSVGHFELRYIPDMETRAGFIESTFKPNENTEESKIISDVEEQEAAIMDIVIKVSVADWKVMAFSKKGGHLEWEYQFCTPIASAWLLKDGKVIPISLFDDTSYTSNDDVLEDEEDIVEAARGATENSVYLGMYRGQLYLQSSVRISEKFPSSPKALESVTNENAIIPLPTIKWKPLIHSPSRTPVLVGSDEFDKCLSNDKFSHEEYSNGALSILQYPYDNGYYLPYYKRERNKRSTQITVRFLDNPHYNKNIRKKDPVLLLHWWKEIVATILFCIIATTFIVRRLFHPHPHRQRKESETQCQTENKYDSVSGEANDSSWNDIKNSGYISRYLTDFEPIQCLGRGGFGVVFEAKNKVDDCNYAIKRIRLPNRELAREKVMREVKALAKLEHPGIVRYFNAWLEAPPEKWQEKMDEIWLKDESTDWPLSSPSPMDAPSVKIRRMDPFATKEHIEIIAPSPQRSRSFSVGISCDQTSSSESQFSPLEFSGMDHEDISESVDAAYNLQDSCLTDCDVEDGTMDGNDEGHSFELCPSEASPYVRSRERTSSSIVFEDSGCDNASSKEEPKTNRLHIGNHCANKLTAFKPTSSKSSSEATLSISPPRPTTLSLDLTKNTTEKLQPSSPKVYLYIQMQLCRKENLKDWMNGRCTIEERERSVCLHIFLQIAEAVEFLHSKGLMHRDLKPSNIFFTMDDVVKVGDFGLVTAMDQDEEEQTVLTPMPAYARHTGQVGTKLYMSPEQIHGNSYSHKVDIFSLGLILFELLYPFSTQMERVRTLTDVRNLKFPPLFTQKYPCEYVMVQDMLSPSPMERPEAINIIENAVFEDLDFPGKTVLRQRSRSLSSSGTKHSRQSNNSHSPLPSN
ROMK mod – modulates human ROMK potassium channel activity. Tet-inducible ROMK, thallium flux fluorescence; actives lie on both sides. B-score at 10 µM. 130,000 compounds, 2% hits. AID 1918;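 active = signal ratio slope over the read window, or its plate-corrected B-score, at least 3 SD from the plate mean, either direction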;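 also: B-score of the F/F0 ratio slope over 7 to 12 s after thallium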
WT yeast gro inh – growth inhibition of WT yeast, mitochondrial fusion screen. mitochondrial fusion phenotypic screen, WT strain. inhibition, % at 10 µM. 190,000 compounds, 2.1% hits; in the data active = inhibition above about 58%; tested in S. cerevisiae
Arbovirus inh – blocks arbovirus infection. inhibition, % at 10 µM. 200,000 compounds, 0.37% hits. arbovirus infection cell-based antiviral screen; in the data active = inhibition above about 30%
The depositor's hits bear a star; / = no result shown. This is a sample that favours compounds with a hit; in the whole collection about 3.3% have one here.

SMILES	PERK inh	ROMK mod	WT yeast gro inh	Arbovirus inh
Nn1c(SCC(=O)Nc2ccc3c(c2)OCO3)nnc1-c1ccncc1	0	/	88*	-3
CCOC(=O)C1CCCN(Cc2ccccc2Cl)C1 (centres undefined)	0	-0.74	14	88*
O=C(NCC1(c2ccccc2)CCCC1)C1(c2ccccc2)CCCC1	0	/	83*	-19
Cc1ccc(CNC(=O)c2ccc(Cn3nc(C)c(Cl)c3C)o2)cc1	-1	-1.2	100*	9
Cc1ccc(C23CC4CC(CC(NC(=O)NCCN(C)C)(C4)C2)C3)cc1	-1	-2.3	-3	-27
CC(=O)c1c(C(C)=O)c(C)n(-c2cccc3cccnc23)c1C	1	/	11	-2
COc1cccc(CC(=O)NNC(=O)c2c(-c3ccccc3)noc2C)c1	1	/	/	/
O=C(Cc1nnc(NC(=O)Nc2ccccc2F)s1)NCc1ccccc1	0	1.1	/	/
CCn1ncc(C2=NOC(C(=O)Nc3cccc(O)c3)C2)c1C (centres undefined)	1	1.7	12	1
COc1ccccc1-n1c(SCc2cc(=O)oc3cc(O)ccc23)nc2ccccc2c1=O	0	-1.5	1	-31
Cc1cc(C)n(CCNC(=O)CC2C(=O)NCCN2CC2CCCCC2)n1 (centres undefined)	1	-0.13	0	2
COc1cc(C=C(c2nc3ccccc3s2)c2nc3ccccc3s2)cc(OC)c1O	-1	-0.13	74*	-5
O=C(Nc1nnc(-c2ccccc2)o1)c1ccc(Cl)cc1	1	10*	28	-7
CC1(C)CC(=O)C2=C(C1)N(c1ccc(F)cc1)C(=O)C2(O)C(F)(F)F (centres undefined)	0	/	84*	4
Cc1ccc(NC(=O)C2=C(c3ccccc3)S(=O)(=O)CCS2(=O)=O)cc1	0	-2.9	20	-31
CCOP(=O)(OCC)/C(C#N)=C/c1cc(OC)ccc1OC	1	/	/	/
COc1ccccc1OCCc1nnc(N)s1	3.3*	-0.61	5	-6
Cc1ccc(C)c2[nH]c(=O)c(CN(Cc3cccs3)C(=S)NCc3ccco3)cc12	-1	0.085	-9	15
O=C(NNc1cc(Br)c(O)c(Br)c1)c1ccccc1	1	0.052	2	-12
Cc1nnc(N2CCN(c3ccccc3)CC2)c2nn(-c3ccccc3F)c(C)c12	0	/	/	/
Cc1ccc(N=Cc2c(O)n(-c3ccc4c(c3)OCO4)c(=O)c3ccccc23)cc1	0	2.2	73*	4
CN(C)CC1CCCCC1OC(=O)c1ccc(Br)cc1 (centres undefined)	1	0.32	-2	12
CCC(C)(C(=O)NC1CCCC1)N(Cc1cccs1)C(=O)Cc1cccs1 (centres undefined)	-1	1.1	-1	-8
O=C(CSc1nnnn1-c1ccccc1)NCc1cccs1	-1	/	74*	-2
CC(C)(C)C1CCc2[nH]c3ccccc3c(=O)c2C1 (centres undefined)	0	0.094	82*	-9
SMILES	PERK inh	ROMK mod	WT yeast gro inh	Arbovirus inh
CC(=O)c1c(C)[nH]c(C(=O)Nc2cc(C)cc(C)c2)c1C	0	0.24	-3	-3
CN1CCN(C(=O)c2cc(COc3c(F)cccc3F)on2)CC1c1ccccc1 (centres undefined)	0	/	79*	-5
O=C(CSc1nc2ccccc2[nH]1)N1CCN(c2ccc(F)cc2)CC1	-1	0.44	7	10
O=C(c1ccccc1)N(Cc1ccc2c(c1)OCO2)Cc1nc2ccccc2c(=O)[nH]1	-1	3.2*	1	-2
Cc1cccnc1NC1(C(F)(F)F)N=C(c2ccccc2)NC1=O (centres undefined)	1	/	57	7
Oc1cccc(C=NCc2ccccc2)c1	1	0.96	16	23
COC(=O)c1c(/N=C/N(C)C)sc2c1CCN(c1ncc(C(F)(F)F)cc1Cl)C2	0	/	-2	9
O=c1c2ccccc2n(Cc2cccc(F)c2)c(=O)n1C1CCCC1	0	/	76*	-5
Cc1ccc(Nc2ccc(C(=O)O)cc2N)cc1	0	/	73*	-2
Cc1cc(C)c2cc(CN(Cc3cccnc3)C(=O)c3ccc(F)cc3)c(Cl)nc2c1	1	/	37	91*
COCCN(C(=S)Nc1c(C)cc(C)cc1C)C(C)c1cccs1 (centres undefined)	1	0.18	65*	-8
CCCCNC(=O)C1C2C=CC(C2)C1C(=O)O (centres undefined)	0	0.073	-8	-8
O=C(NCc1ccccc1)c1ccc(-c2ccccc2C(F)(F)F)o1	1	-1.3	58*	-23
CCn1c(/C=C/N(C(C)=O)c2ccccc2)[n+](CCCS(=O)(=O)[O-])c2cc(Cl)c(Cl)cc21	0	0.61	12	3
CCn1ccc2cc(OC)ccc2c1=S	2	/	1	-8
COc1ccc(Oc2c(O)c3ccccc3n(C)c2=O)cc1	1	-0.4	12	7
Cc1cc(Cl)ccc1NC(=O)CCC(=O)N/N=C/c1cc([N+](=O)[O-])ccc1O	0	0.02	-10	-4
COCCn1c(SCc2nc3scc(-c4ccc(Cl)cc4)c3c(=O)[nH]2)nnc1-c1cccc(C)c1	0	/	14	32*
COCCNC(=O)c1ccccc1NC(=O)c1cccc([N+](=O)[O-])c1C	0	-0.093	-5	-7
C(=N\Nc1nc(Nc2ccccc2)nc(Nc2ccccc2)n1)/c1cccnc1	1	0.83	83*	-8
Cc1nc2c(C(=O)NCCC(C)C)c[nH]n2c(=O)c1Cl	0	0.82	-6	36*
O=c1nc(N/N=C/C=C/c2ccccc2)cn[nH]1	2	-0.22	/	/
N#C/C(=N\Nc1cccc(C(F)(F)F)c1)C(=O)c1csc(-c2cccnc2)n1	1	-3.8*	/	/
O=C(C1=C[C@H](C2CCCCC2)C[C@H](OCc2ccc(CO)cc2)O1)N1CCN(Cc2ccccc2)CC1	0	/	72*	-20
CC(=O)NCc1cn2c(C)csc2n1	1	/	7	4
SMILES	PERK inh	ROMK mod	WT yeast gro inh	Arbovirus inh
Cc1ccc2sc(N(CCCN(C)C)C(=O)c3ccc(Br)s3)nc2c1C	0	-0.1	87*	-29
COc1ccc(N2CCN(C(=O)CSc3nnc(COc4cccc5cccnc45)o3)CC2)cc1	-1	-0.58	-3	11
C=C(C)COc1ccc(-c2nc(N)nc(C)c2Oc2ccccc2OC)c(O)c1	-1	/	73*	-6
Cc1ccc(N=Nc2ccc(O)c3ncccc23)cc1	1	0.049	64*	-27
CC1(C)C(=O)OC(c2cccn2-c2cccc([N+](=O)[O-])c2)C2(CCCCC2)C1=O (centres undefined)	1	/	78*	2
Cc1ccc(S(=O)(=O)N(CCCO)CC(O)CON=C2c3ccccc3-c3ccccc32)cc1 (centres undefined)	-1	/	59*	-46
COc1ccccc1NC(=S)N(Cc1ccccn1)Cc1ccccc1Cl	0	0.18	67*	3
Cc1ccnc(N2CCC(C(=O)Nc3ccc4c(c3)OCCO4)CC2)n1	1	0.0053	-23	4
O=C(c1ccco1)N1CCN(CCCCOc2cccc3ccccc23)CC1	-1	-0.22	39	-17
Cc1cccc(-n2c(CCc3ccccc3)nnc2SCC(=O)c2ccccc2)c1	-1	-1.7	68*	-25
O=C(O)CCC(=O)NCc1ccc(F)cc1	-1	2.7	-3	12
O=S(=O)(c1ccc(F)cc1)N1CN(Cc2ccco2)c2nc3ccccc3nc21	-1	-1.2	63*	-5

Compound activity: PubChem, several laboratories
